Values joined by “and” are separate entries in the source; they are usually repeats but may differ in a detail not shown here. Equal values may be shown once. About 83,000 compounds went through this panel and 20% of them were active in at least one assay; those are over-represented in the sample as a whole.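 Percent growth is the endpoint: 0 to 100 indicates growth inhibition (40 means 60% inhibition), 0 means no net growth, and negative values indicate cell death.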 Active and inactive are the calls of the source. Where a SMILES comes first, the peptide text is derived from it. The star is where a group is joined. Trt = c1ccc(C(c2ccccc2)(c2ccccc2)*)cc1; Cbz = O=C(OCc1ccccc1)*
test system: MDA-MB-435 melanoma; assay: NCI-60 one-dose screen, 48 h (100 = growth as untreated, 0 = no growth, -100 = all killed); conditions: 10 µM
Method: Growth inhibition of the MDA-MB-435 human Melanoma tumor cell line is measured as a screen for anti-cancer activity. Cells are grown in 96 well plates and exposed to the test compound for 48 hours. Compounds are tested at a single concentration, which is 10^-5 M for most compounds. The reported endpoint is percent growth (GI% or GIPRCNT), where numbers from 0 - 100% represent growth inhibition, and numbers from -100% - 0 represent cell death. For example, a value of 40 represents 60% growth inhibition. A value of 0 means no net growth occurred over the course of the experiment. A value of -40 indicates 40% of cells at the beginning of the experiment died by the end of the experiment. A value of -100 means all cells are dead at the end of the experiment.
NCI-60 Human Tumor Cell Lines Screen was performed using the standard one-dose NCI protocol, which is described in more detail at https://dtp.cancer.gov/discovery_development/nci-60/default.htm.
Compounds with GIPRCNT values below 10 were considered active. Activity score was based on GIPRCNT using the following formula: […]
Score is 0 for GIPRCNT values of 100 or above, 50 for GIPRCNT values of 0, and 100 for GIPRCNT values of -100.

Structure (SMILES) | growth
O=C(Nc1cccc(Br)c1)Oc1cccc2cccnc12 | 98.2% (inactive)

same assay, conditions: 10 µM unless noted

Structure (SMILES) | growth
COC(=O)[C@@]12OC[C@]34[C@H]([C@@H](O)[C@@H]1O)[C@@]1(C)[C@H](O)C(=O)C=C(C)[C@@H]1C[C@H]3OC(=O)C(OC(C)=O)[C@@H]24 (stereo not given in full) | -81.2% (active)
Oc1c(Cl)c2ccccc2c2ccccc12 | -72% (active)
CC(=O)ON=C1C=CC(=C(C#N)c2ccccc2)C=C1 | -2.19% (active)
N[C@H](C(=O)O)[C@@H]1CC(Cl)=NO1 | 29.6% [20 µM] (inactive)
COC(=O)c1nc(=S)[nH]c(C(=O)OC)c1C(=O)c1ccccn1 | 33.3% (inactive)
COC(=O)Nc1nc2ccc(C(=O)c3ccccc3)cc2[nH]1 | -59.5% (active) and -46.6% (active) and -73% (active)
Cc1ccc2c(ccc3c[n+]4c5ccccc5ccc4n32)c1 | -27.5% (active)
COc1cc(/C=C/C(C)=O)ccc1O | 101% (inactive) and 106% (inactive)
Oc1ccc(/C=N/NC(=S)Nc2ccccc2)nc1 | 31.5% (inactive)
N#CSCc1ccc(Cl)c(CSC#N)c1 | 3.85% (active)
CCN1/C(=C\c2cc[n+](CC)c3ccccc23)C=Cc2ccccc21 | -30.7% (active)
CCC1OC(OC)C=CC1=O (stereo not given) | 98.6% (inactive)
Cc1cc2nc(CS)[nH]c2cc1C | 90.9% (inactive)
O=C(/C=C\c1cc(Br)ccc1O)/C=C/c1cc(Br)ccc1O | -47.9% (active)
COC(=O)C(CSC(c1ccccc1)(c1ccccc1)c1ccccc1)NC(=O)C(CC(N)=O)NC(=O)OCc1ccccc1 (stereo not drawn) (Cbz-Asn-Cys(Trt)-OMe; configuration not given here) | -37.3% (active)
N#CSCc1ccc(CSC#N)c(Cl)c1 | 40.6% (inactive)
Oc1c(Cl)cc(Cl)c2cccnc12 | 63.1% (inactive) and 54.3% (inactive)
CC1OC2CC(=O)OC2C2=C1C(=O)c1c(O)cccc1C2=O (stereo not given) | -68% (active)
COc1cc(/C=C(/C)C[N+](=O)[O-])ccc1O | 105% (inactive)

Structure (SMILES) | growth
NC(=S)N/N=C/c1ccc(Cl)s1 | 104% (inactive)
Oc1c(Br)cc(Cl)cc1C(c1cc(Cl)cc(Br)c1O)C(Cl)(Cl)Cl | 39% (inactive)
O=C1c2ccccc2C(=O)c2sc(Nc3cccc(Cl)c3)nc21 | -83.5% (active)
Nc1ncnc2c1ncn2C1OC(CO)C(O)C1O (stereo not given) | 110% (inactive) and 103% (inactive) and 112% (inactive)
CCCCCCCCCCCCCCNCc1ccccc1 | 72.2% (inactive)
O=C(Oc1cccc2cccnc12)c1ccccc1 | 88% (inactive)
C[N+](C)=c1ccc2nc3c(cc(NCCCNc4cc5oc6cc(=[N+](C)C)ccc-6nc5c5ccccc45)c4ccccc43)oc-2c1 | -82.1% (active)
Cc1ccc(N=C=C(c2ccccc2)c2ccccc2)cc1 | 79.9% (inactive)
O=C1NC(=O)/C(=C/C=C/c2ccccc2)S1 | 49.6% (inactive)
Cc1ccc2nc(C[n+]3ccc4ccccc4c3)ccc2c1 | 54.7% (inactive)
CN(C)CCOc1ccc2c(c1)C(=O)/C(=C\c1ncc([N+](=O)[O-])n1C)C2 | -73.6% (active)
CN(C)c1ccc(N=Nc2cccc3ccccc23)cc1 | 98.8% (inactive)
Cc1cc(N)c2ccccc2[n+]1CCCCCCCCCC[n+]1c(C)cc(N)c2ccccc21 | -77.2% (active) and 6.1% (active)
CN=C(N)N/N=C(\C)c1ccc2c(c1)Cc1cc(/C(C)=N/NC(N)=NC)ccc1-2 | -59.7% (active)
S=C(NCCNC(=S)[S][Sn]([c]1ccccc1)([c]1ccccc1)[c]1ccccc1)[S][Sn]([c]1ccccc1)([c]1ccccc1)[c]1ccccc1 | -88% (active)
O=C1C=CC(=O)N1C1c2ccccc2-c2ccccc21 | 110% (inactive)
O=C1C2=C(Nc3cc([N+](=O)[O-])ccc3N2)OC1c1c2ccccc2cc2ccccc12 (stereo not given) | 73% (inactive)
CNC(=O)N/N=C/c1ccc([N+](=O)[O-])o1 | 121% (inactive)
Nc1ccc(SSc2ccc(N)cc2)cc1 | 93.4% (inactive)

same assay, conditions: 100 µM

Structure (SMILES) | growth
O=C(Nc1cccc(Br)c1)Oc1cccc2cccnc12 | 43.1% (inactive)

— PubChem BioAssay (NCI)
